# The full ranking holds about 39,000 sequences; the median of “fluorescence intensity (a.u.)” is about 4,300, and the highest 2% start at about 39,000. What follows is part of a selection rich in the highest values, with near analogues and random picks from the rest.
# Biological target: T1, OsSMF1 (Oryza sativa, UniProt Q6ZLB0 1-436)
# T1 sequence: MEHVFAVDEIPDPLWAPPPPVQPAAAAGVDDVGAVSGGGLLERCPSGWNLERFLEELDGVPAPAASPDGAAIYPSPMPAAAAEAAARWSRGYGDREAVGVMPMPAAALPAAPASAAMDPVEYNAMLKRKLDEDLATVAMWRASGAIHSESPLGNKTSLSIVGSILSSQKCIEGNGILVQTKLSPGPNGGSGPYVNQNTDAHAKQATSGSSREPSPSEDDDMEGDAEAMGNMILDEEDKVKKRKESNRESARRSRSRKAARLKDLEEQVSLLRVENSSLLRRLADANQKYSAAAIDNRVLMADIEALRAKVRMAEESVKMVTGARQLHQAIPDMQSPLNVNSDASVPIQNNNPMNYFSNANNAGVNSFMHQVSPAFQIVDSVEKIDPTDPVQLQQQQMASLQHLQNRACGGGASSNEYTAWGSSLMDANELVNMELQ
# Experiment: protein-binding microarray (RPBM); PBS, 2% BSA, 51.3 ng/ul salmon testes DNA, 50 uM zinc acetate, 200 nM TF, 25 C, 1 h; high values mean tight binding
# Details: protein: recombinant; tags: N-terminal polyhistidine and DsRed monomer fusion (pET32a); chain copies: 2; label: CyDye5-dUTP incorporated in the synthesized complementary strand; 3' TTTTT single-stranded linker to array surface; dsDNA, one strand shown
# Method in brief: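 Ni–NTA purification followed expression in E. coli BL21-CodonPlus of transcription factors fused N-terminally to a polyhistidine tag and DsRed. At 200 nM in PBS with 2% BSA, salmon testes DNA and 50 µM zinc acetate, the protein was incubated for 1 h at 25 °C with a custom Agilent array that had been primer-extended with Cy5-dUTP and blocked with 2% BSA. After washing, the array was read on an Axon 4000B scanner. The binding signal is per-feature fluorescence intensity in arbitrary units.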
row,Sequence,binding signal
1,TGAAATACTTACAAGTCGATCGAACAACACCTGTCATCATCGGAGTCACCTAGTGCAG,4160 fluorescence intensity (a.u.)
2,GACAAGCTCGGCACCAATCTCCACAGGAGCCGCATCAGGTCGGAGTCACCTAGTGCAG,3420 fluorescence intensity (a.u.)
3,ACAAGGCAACTACTCCTAGCTAGTAAGCATCAATGCATGGCGGAGTCACCTAGTGCAG,4520 fluorescence intensity (a.u.)
4,CTATGGCTCATGAGCCAAAATTCAAAAGGCTAACGTTGGCCGGAGTCACCTAGTGCAG,43400 fluorescence intensity (a.u.)
5,TATATACAAGTTCACCCCGAAACCTAGTCAGAGTATGACACGGAGTCACCTAGTGCAG,4240 fluorescence intensity (a.u.)
6,AAGGTAGAGTCAAATAGAAGCTCTATATCATGTAGACACTCGGAGTCACCTAGTGCAG,3360 fluorescence intensity (a.u.)
7,AAACAACCAACTTTGCCTGCAAAACGGCAAAGAGATTAACCGGAGTCACCTAGTGCAG,3920 fluorescence intensity (a.u.)
8,ATTCTTGCTACCTATAATTGCAACATGACAGAGTGTTAAGCGGAGTCACCTAGTGCAG,3480 fluorescence intensity (a.u.)
9,CCCAAAGCTGACGTACAGCACCGACCCGGTCGGCTGCTCGCGGAGTCACCTAGTGCAG,4200 fluorescence intensity (a.u.)
10,TGCACGCACAGCCATCCACAAGCCATGAGCCGGCGCGAGACGGAGTCACCTAGTGCAG,3640 fluorescence intensity (a.u.)
11,CTAATATATTGACGTGTAATTCTTTTGTGTGTTTGTGAAACGGAGTCACCTAGTGCAG,6530 fluorescence intensity (a.u.)
12,GATTCGTCTCGCGATTTCCATTCAAACTGTGCAATTAGTTCGGAGTCACCTAGTGCAG,28000 fluorescence intensity (a.u.)
13,GAACGACCCGAACTTATGACTCATTTATGGTTTGTTTCTCCGGAGTCACCTAGTGCAG,8680 fluorescence intensity (a.u.)
14,AGTATGAAAGACCTGAGGATGACCCGGATTATATTCCTATCGGAGTCACCTAGTGCAG,3320 fluorescence intensity (a.u.)
15,GTAAATTTCATAAAATCCCACGTATTATGATTCAAATTGCCGGAGTCACCTAGTGCAG,5110 fluorescence intensity (a.u.)
16,ATAGTATAAAAGTAATGTGATGTGGCTTTATGAGAGAAAACGGAGTCACCTAGTGCAG,3780 fluorescence intensity (a.u.)
17,AAATAATGTGGCCGGACGGGCGGTAGGGTCCTGGCAGCAGCGGAGTCACCTAGTGCAG,28000 fluorescence intensity (a.u.)
18,GCGCCCTCCTCCTGCCACGTCGGTTCGCGTGCGCCACGGTCGGAGTCACCTAGTGCAG,19500 fluorescence intensity (a.u.)
19,TGGATCCGGCCCTGCATGTCCGTCCTCGCCGGTGGGCGCTCGGAGTCACCTAGTGCAG,41400 fluorescence intensity (a.u.)
20,TCCTCCCAAAGATAATTCAGCTGATGATATTTCCATATCTCGGAGTCACCTAGTGCAG,3210 fluorescence intensity (a.u.)
21,GCCGATTGCAATTTCGTCATCACTGCGGTTAGGATTACACCGGAGTCACCTAGTGCAG,4340 fluorescence intensity (a.u.)

row,Sequence,binding signal
1,CATTCCCCTCTCCCCAATTTACCATACACACATGGATGTACGGAGTCACCTAGTGCAG,3640 fluorescence intensity (a.u.)
2,AATGGATCTAGACTATATCTATCTAGATTCATTAGTATCACGGAGTCACCTAGTGCAG,45400 fluorescence intensity (a.u.)
3,GGGCAGCGCTAACCCAAAGCTCCTGCGATTCCAAACCGACCGGAGTCACCTAGTGCAG,64800 fluorescence intensity (a.u.)
4,TCTCCCCAGATTTCCCCTTCCATTCCGCCTCCCGATCGCTCGGAGTCACCTAGTGCAG,43300 fluorescence intensity (a.u.)
5,ATATACTATTCTCATCTGTCATACACACATCACATCTTGACGGAGTCACCTAGTGCAG,25700 fluorescence intensity (a.u.)
6,TCGGCGCCGCGCCGCGCCACGGAGGGTGTCACGAGACCGCCGGAGTCACCTAGTGCAG,4790 fluorescence intensity (a.u.)
7,ACATGATTTGTGCTCCATGACCTCTTTCTTCTATTATCTACGGAGTCACCTAGTGCAG,7980 fluorescence intensity (a.u.)
8,TTCATTCCCAAATGCCACCCGGGCCCACATGTCAGCCTCACGGAGTCACCTAGTGCAG,4670 fluorescence intensity (a.u.)
9,ATTGACATGGAGTCATGGACACTCTCCCTGCCTCCTCCCTCGGAGTCACCTAGTGCAG,3370 fluorescence intensity (a.u.)
10,TTGTCAAATCATGGCGTCATTAGGCTTAAAAGATTCGTCTCGGAGTCACCTAGTGCAG,4280 fluorescence intensity (a.u.)
11,TCTCCCTCTACCTCGACGTCATCAACCTCTTCCTCTCCCTCGGAGTCACCTAGTGCAG,11000 fluorescence intensity (a.u.)
12,TGGTATGAATGGATAATTTGTTTCTGTCTTATGTGTTGCTCGGAGTCACCTAGTGCAG,3150 fluorescence intensity (a.u.)
13,ACCTCCCCGACGGCGTCCGCGTGCCGCGCTCCACGCGCACCGGAGTCACCTAGTGCAG,3460 fluorescence intensity (a.u.)
14,TGGAGGTTATGAATCATACTCGGACGATAGTTAAGGGAGTCGGAGTCACCTAGTGCAG,49700 fluorescence intensity (a.u.)
15,GTTAATCTCAATAAAATACTTAGCTCCATAAATAATTTTGCGGAGTCACCTAGTGCAG,36700 fluorescence intensity (a.u.)
16,GGTCCCTCAGCGGTTTTGGCTGACGTGGCGCATACGTGGCCGGAGTCACCTAGTGCAG,51700 fluorescence intensity (a.u.)
17,TACTAATTTAATCCCCTTTGATCTGCTGACTGGTTTACTACGGAGTCACCTAGTGCAG,5140 fluorescence intensity (a.u.)
18,CGTCCCTTGGACGTCATCTTCTCCTCACGTGCATTGCCTCCGGAGTCACCTAGTGCAG,4360 fluorescence intensity (a.u.)
19,CAAATACTAAATGATTTCAAATGAAAACGTCATCAACAACCGGAGTCACCTAGTGCAG,3560 fluorescence intensity (a.u.)
20,ATGGCTGTTGATTTTAATAGTGCAGGAGTGGTTTATAGCTCGGAGTCACCTAGTGCAG,4220 fluorescence intensity (a.u.)
21,CGATCGATCGATTGTGAGCACCGAACTCCCTTAATTAGGACGGAGTCACCTAGTGCAG,3390 fluorescence intensity (a.u.)

# From publication PMC7819943, “Rice protein-binding microarrays: a tool to detect cis-acting elements near promoter regions in rice”
